Measured values as given in the supplement of paper PMC9023506.
Where a name gives a salt, the structure may show the parent alone.

Each compound was assayed on Danio rerio larvae (5 dpf) (assay: optomotor response to fast red moving lines, difference vs DMSO (percentage points (treated minus DMSO)); higher = more of the behaviour than the DMSO vehicle control). Conditions: 10 µM; exposure time: 3 h pre-incubation + 3 h imaging.
Procedure: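 5-dpf wild-type zebrafish larvae were imaged in 96-well plates. They were treated with 190 Tocris FDA-approved drugs at 10 µM (1 µl/ml DMSO) for 3 h before and 3 h during imaging at 28.5 °C, 48 larvae per drug. Automated image analysis gave % time moving and optomotor responses. Values are drug group mean minus DMSO vehicle mean (n=844), in percentage points, for 10 behaviours.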

| Compound | optomotor response |
| --- | --- |
| C=CCN1C[C@H](C(=O)N(CCCN(C)C)C(=O)NCC)C[C@@H]2c3cccc4[nH]cc(c34)C[C@H]21 [Cabergoline] | -23.2 |
| CN1C[C@H](C(=O)N[C@]2(C)O[C@@]3(O)[C@@H]4CCCN4C(=O)[C@H](Cc4ccccc4)N3C2=O)C[C@@H]2c3cccc4[nH]cc(c34)C[C@H]21 [Dihydroergotamine mesylate] | 2.2 |
| COc1ccc(C(CN(C)C)C2(O)CCCCC2)cc1 (stereo unspecified) [Venlafaxine hydrochloride] | 7.81 |
| O=c1[nH]c2ccccc2n1C1CCN(CCCC(c2ccc(F)cc2)c2ccc(F)cc2)CC1 [Pimozide] | -34.3 |
| CC(O)(CS(=O)(=O)c1ccc(F)cc1)C(=O)Nc1ccc(C#N)c(C(F)(F)F)c1 (stereo unspecified) [Bicalutamide] | -2.63 |
| C=C1C[C@@H]2[C@H](CC[C@]3(C)C(=O)CC[C@@H]23)[C@@]2(C)C=CC(=O)C=C12 [Exemestane] | 5.64 |
| N[C@@H]1C[C@H]1c1ccccc1 [Tranylcypromine hydrochloride] | 11.9 |
| CCN(C)C(=O)Oc1cccc([C@H](C)N(C)C)c1 [Rivastigmine tartrate] | -8.58 |
| COc1cc2c(cc1OC)C1CC(=O)C(CC(C)C)CN1CC2 (stereo unspecified) [Tetrabenazine] | -22.5 |
| CC(C)C[C@H]1C(=O)N2CCC[C@H]2[C@]2(O)O[C@](NC(=O)[C@@H]3C=C4c5cccc6[nH]c(Br)c(c56)C[C@H]4N(C)C3)(C(C)C)C(=O)N12 [Bromocriptine mesylate] | -41.6 |
| CC[C@@H](C(N)=O)N1CCCC1=O [Levetiracetam] | -4.73 |
